This is an account of results in PubChem BioAssay (NCATS).

Results filed as inconclusive are left out. Activity calls are given as the source filed them. The call rests on the fitted dose curve; in most records, active means well fitted curve in the direction sought with a large enough effect; inconclusive means small, poorly fitted or top-dose-only effect, or another doubt; inactive means no such curve, though single readings can be large; an effect the other way counts as inactive or inconclusive.

Assay [1] can be described thus: Quantitative High-Throughput drug screen in 47 multiple myeloma cell lines against the NCATS MIPE library collection: AMO1_DSMZ cell viability assay (AID 1918927; further: nearly all actives have a fitted effect of over 30% in size; further: potency means the concentration at half of the fitted maximal effect). Put shortly: (§1)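 CellTiter-Glo luminescence (ATP) after 48 h compound exposure, 37C/5% CO2; 500 cells/well; MIPE 4.0 approved/investigational drugs pinned in; DMSO = 100%, media only = 0% viability.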
Assay [2] can be described thus: Quantitative High-Throughput drug screen in 47 multiple myeloma cell lines against the NCATS MIPE library collection: ARD_JJKsccE7 cell viability assay (AID 1918929; further: potency means the concentration at half of the fitted maximal effect). Put shortly: as §1
A short description of assay [3]: Quantitative High-Throughput drug screen in 47 multiple myeloma cell lines against the NCATS MIPE library collection: Karpas620_DSMZ cell viability assay (AID 1918959). Further: nearly all actives have a fitted effect of over 30% in size. Further: potency means the concentration at half of the fitted maximal effect. Put shortly:
(§2)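 Approved and investigational drugs from MIPE 4.0 were added by pin tool to 500 cells per well. After 48 hours at 37C, ATP-based CellTiter-Glo luminescence indicated remaining viability.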

Assay [4] in a line: Quantitative High-Throughput drug screen in 47 multiple myeloma cell lines against the NCATS MIPE library collection: KMM1_JCRB cell viability assay (AID 1918960). Further: nearly all actives have a fitted effect of over 30% in size. Further: potency means the concentration at half of the fitted maximal effect. Put shortly: (§3)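 500 cells/well; MIPE 4.0 library pinned in; 48 h, 37 °C, 5% CO2; CellTiter-Glo ATP luminescence. Controls: DMSO = 100% viability, medium only = 0%.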
A short description of assay [5]: Quantitative High-Throughput drug screen in 47 multiple myeloma cell lines against the NCATS MIPE library collection: JIM3_ECACC cell viability assay (AID 1918963; further: nearly all actives have a fitted effect of over 35% in size; further: potency means the concentration at half of the fitted maximal effect). Put shortly:
as §2

Assay [6] in a line: Quantitative High-Throughput drug screen in 47 multiple myeloma cell lines against the NCATS MIPE library collection: EJM_DSMZ cell viability assay (AID 1918926; further: potency means the concentration at half of the fitted maximal effect; nearly all actives have a fitted effect of over 30% in size). An outline of the steps:
as §1

The nature of assay [7]: Quantitative High-Throughput drug screen in 47 multiple myeloma cell lines against the NCATS MIPE library collection: H1112_PLB cell viability assay (AID 1918967). An outline of the steps: as §1
Assay [8] can be described thus: Quantitative High-Throughput drug screen in 47 multiple myeloma cell lines against the NCATS MIPE library collection: JIM1_ECACC cell viability assay (AID 1918964; further: potency means the concentration at half of the fitted maximal effect). An outline of the steps:
as §1

Assay [9] in a line: Quantitative High-Throughput drug screen in 47 multiple myeloma cell lines against the NCATS MIPE library collection: INA6_PLB cell viability assay (AID 1918965; further: potency means the concentration at half of the fitted maximal effect; nearly all actives have a fitted effect of over 55% in size). An outline of the steps: (§4)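 Inhibition of cell viability is measured here. Each line was plated at 500 cells per well, treated with MIPE 4.0 drugs, kept 48 hours at 37C, then assayed for ATP content by CellTiter-Glo luminescence.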

Assay [10] is described as follows: Quantitative High-Throughput drug screen in 47 multiple myeloma cell lines against the NCATS MIPE library collection: KMS27_JCRB cell viability assay (AID 1918970). Further: nearly all actives have a fitted effect of over 30% in size. Further: potency means the concentration at half of the fitted maximal effect. Put shortly: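 Viability inhibition screen, 48 h compound exposure, luminescent ATP read-out.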
Assay [11] can be described thus: Quantitative High-Throughput drug screen in 47 multiple myeloma cell lines against the NCATS MIPE library collection: ARP1_JJKsccF8 cell viability assay (AID 1918928; further: nearly all actives have a fitted effect of over 40% in size). Put shortly: as §3
Assay [12] can be described thus: Quantitative High-Throughput drug screen in 47 multiple myeloma cell lines against the NCATS MIPE library collection: KHM11_PLB cell viability assay (AID 1918962). Further: potency means the concentration at half of the fitted maximal effect; nearly all actives have a fitted effect of over 35% in size. An outline of the steps:
as §2

Assay [13] can be described thus: Quantitative High-Throughput drug screen in 47 multiple myeloma cell lines against the NCATS MIPE library collection: Karpas417_ECACC cell viability assay (AID 1918961). The following applies: Karpas417 myeloma viability, CellTiter-Glo ATP luminescence, 48 h; viability (% of DMSO): at 45.8 µM (top of the series). Put shortly: as §4
On the technique in general: Cellular ATP, detected with luciferase, serves as a proxy for viable cell number.

Assay [14] is described as follows: Quantitative High-Throughput drug screen in 47 multiple myeloma cell lines against the NCATS MIPE library collection: Karpas25_ECACC cell viability assay (AID 1918968; further: potency means the concentration at half of the fitted maximal effect; nearly all actives have a fitted effect of over 35% in size). An outline of the steps:
as §1

As for `COCCCCC(=NOCCN)c1ccc(C(F)(F)F)cc1`, the Potency entry in assay [1], in assay [2], in [3], in assay [4] and in assay [5] was “inactive” each time.
Take `c1ccc2c(-c3cnn4cc(-c5ccc(N6CCNCC6)cc5)cnc34)ccnc2c1`: the figures for the Potency in assay [6] and in assay [7] were 11.8 µM (active) and 3.32 µM (active), respectively.
With `COC1CCC(N(C(=O)C2CCC(C)CC2)c2cc(C3=CCCCC3)sc2C(=O)O)CC1` (centres undefined), the Potency result in assay [2], in [3], in [4], in assay [8] and in assay [10] was “inactive” each time. The Potency in [9] was 23.5 µM (active).
Take `CN(C)Cc1cccc(N=C(c2ccccc2)c2c(O)[nH]c3cc(C(=O)N(C)C)ccc23)c1`: the Potency entry in assay [11] was “inactive”. Besides, the Potency was 5.9 µM (active) in assay [12], 1.87 µM (active) in assay [5] and 18.7 µM (active) in assay [9].
In the case of `NC1=N[C@@]2(c3cc(NC(=O)c4ccc(F)cn4)ccc3F)COC[C@@H]2CS1`, the Potency was 2.64 µM (active) in assay [1]; 1.87 µM (active) in assay [2]; 0.418 µM (active) in [3]; 3.32 µM (active) in [4]; 13.2 µM (active) in [12]; 0.935 µM (active) in [8]. For the same compound, the Potency was 14.8 µM (active) in assay [9], 10.5 µM (active) in [7], 14.8 µM (active) in assay [14] and 0.264 µM (active) in [10]. Moreover, in assay [13], the viability (% of DMSO) is 105% (active). In addition, the Potency entry in [5] was “inactive”.
